Laboratory results published in PubChem BioAssay (Tox21).
Values joined by “and” are separate entries in the source; they are usually repeats but may differ in a detail not shown here. Equal values may be shown once. Results filed as inconclusive are left out. Entries that show only a call come without a potency. Active and inactive are the calls of the source. Unless noted, the call rests on the fitted dose curve; in most records, active means well fitted curve in the direction sought with a large enough effect in the repeat runs; inconclusive means weak or mixed curves; inactive means no such curve, though single readings can be large; an effect the other way counts as inactive or inconclusive.

Tests used:
[1] = qHTS assay to identify small molecule antagonists of the estrogen related receptor (ERR) signaling pathway from Tox21 library - cell viability counter screen (AID 1224834); further: nearly all actives have a fitted effect of over 30% in size
Method in brief: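 Viability readout (CellTiter-Fluor fluorescence, 30 min at 37 C) multiplexed with the ERR assay; cells treated 17.5 h at 37 C with compounds delivered in DMSO.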

[2] = biological target: Luciferin 4-monooxygenase (Photinus pyralis) (UniProt P08659); test: qHTS assay to identify small molecule inhibitors of firefly luciferase (AID 1224835); further: nearly all actives have a fitted effect of over 25% in size
Sequence of Luciferin 4-monooxygenase (Photinus pyralis) (P08659 whole entry, looked up): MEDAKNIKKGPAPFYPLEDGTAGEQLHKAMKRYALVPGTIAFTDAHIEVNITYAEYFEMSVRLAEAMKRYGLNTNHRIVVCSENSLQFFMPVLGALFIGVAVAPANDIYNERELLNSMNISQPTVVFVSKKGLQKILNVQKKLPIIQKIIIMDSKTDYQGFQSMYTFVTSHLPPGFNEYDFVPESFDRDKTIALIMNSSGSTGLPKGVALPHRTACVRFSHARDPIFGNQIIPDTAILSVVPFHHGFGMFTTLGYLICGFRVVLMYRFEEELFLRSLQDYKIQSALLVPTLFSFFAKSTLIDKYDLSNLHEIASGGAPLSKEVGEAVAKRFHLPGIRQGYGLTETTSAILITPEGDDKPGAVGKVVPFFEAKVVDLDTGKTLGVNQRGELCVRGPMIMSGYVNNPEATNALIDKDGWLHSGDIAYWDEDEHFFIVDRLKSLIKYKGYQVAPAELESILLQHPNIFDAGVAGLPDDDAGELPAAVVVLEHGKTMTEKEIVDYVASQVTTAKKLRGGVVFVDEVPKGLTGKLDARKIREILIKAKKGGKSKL
Method in brief: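 Inhibition of purified Photinus luciferase is measured by luminescence. Substrate levels (D-luciferin, ATP) sit at their KM values. Each compound is tested in a concentration series.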

[3] = qHTS assay to identify small molecule agonists of the constitutive androstane receptor (CAR) signaling pathway - cell viability counter screen (AID 1224836); further: nearly all actives have a fitted effect of over 45% in size
Method in brief: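 Double-stable HepG2 hepatoma cells (hCAR plus CYP2B6-2.2kb) are treated for 23 h at 37 C with test compounds in 15-point concentration series. PK11195 at 0.75 uM final is co-added. Cell viability is quantified by CellTiter-Fluor.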

[4] = qHTS assay to identify small molecule antagonists of the constitutive androstane receptor (CAR) signaling pathway - cell viability counter screen (AID 1224837); further: nearly all actives have a fitted effect of over 45% in size
Method in brief: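 Fluorescence from CellTiter-Fluor served as the viability signal. Human hepatoma HepG2 cells stably bearing hCAR and CYP2B6-2.2kb received compound plus CITCO (50 nM final) for 23 hr.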

[5] = biological target: Nuclear receptor subfamily 1 group I member 3 (Homo sapiens) (UniProt Q14994); test: qHTS assay to identify small molecule antagonists of the constitutive androstane receptor (CAR) signaling pathway (AID 1224838);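 further: HepG2 cells stably expressing hCAR with CYP2B6 luciferase reporter stimulated by CITCO; nearly all actives have a fitted effect of over 40% in size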
Sequence of Nuclear receptor subfamily 1 group I member 3 (Homo sapiens) (Q14994 whole entry, looked up): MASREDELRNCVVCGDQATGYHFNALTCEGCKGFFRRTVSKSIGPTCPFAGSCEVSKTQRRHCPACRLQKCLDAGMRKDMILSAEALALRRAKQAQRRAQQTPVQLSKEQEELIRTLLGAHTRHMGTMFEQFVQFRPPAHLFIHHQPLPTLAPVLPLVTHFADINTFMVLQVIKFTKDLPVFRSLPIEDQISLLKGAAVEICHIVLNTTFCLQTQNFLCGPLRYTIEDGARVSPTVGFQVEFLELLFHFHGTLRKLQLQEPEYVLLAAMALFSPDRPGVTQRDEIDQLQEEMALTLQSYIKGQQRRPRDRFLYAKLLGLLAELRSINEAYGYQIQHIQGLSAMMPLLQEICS
Method in brief: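 Quantitative HTS in double-stable HepG2-CYP2B6-hCAR cells. After 4 h plating, cells get compound (15 concentrations) and CITCO at 50 nM final, incubate 24 h at 37 C, then ONE-Glo luminescence is read.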

[6] = biological target: Nuclear receptor subfamily 1 group I member 3 (Homo sapiens) (UniProt Q14994); test: qHTS assay to identify small molecule agonists of the constitutive androstane receptor (CAR) signaling pathway (AID 1224839); further: nearly all actives have a fitted effect of over 15% in size
Method in brief: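 Readout: firefly luciferase luminescence via ONE-Glo. System: HepG2 double-stable for hCAR and CYP2B6-2.2kb. Conditions: 15-point compound titration, PK11195 at 0.75 uM final, 24 h incubation.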

[7] = qHTS assay to identify small molecule antagonists of the estrogen related receptor signaling pathway with the pleiotropic PPARgamma coactivator (PGC) from Tox21 10K library - cell viability counter screen (AID 1224840; active means well fitted cell-killing curve with a large enough effect in the repeat runs, not every such curve was filed as active; further: nearly all actives have a fitted effect of over 40% in size)
Method in brief: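 Compounds in DMSO, alongside positive and negative controls, were pinned onto PGC/ERR cells (2,000 per well). Exposure lasted 17.5 hours at 37 C, followed by a 30-minute CellTiter-Fluor incubation and fluorescence reading.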

[8] = qHTS assay to identify small molecule agonists of the estrogen related receptor signaling pathway with the pleiotropic PPARgamma coactivator (PGC) from Tox21 10K library (AID 1224842); further: nearly all actives have a fitted effect of over 15% in size
Method in brief: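 Luminescence from One-Glo (30 min, room temperature) measured after PGC/ERR cells had 18 h at 37 C with pinned compound (23 nL in DMSO). Cells had been seeded at 2,000 per well and pre-incubated 6 h.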

[9] = biological target: Thyrotropin receptor (Homo sapiens) (UniProt P16473); test: qHTS assay to identify small molecule agonists of the thyroid stimulating hormone receptor (TSHR) signaling pathway (AID 1224843; calls by dose curve; further: nearly all actives have a fitted effect of over 45% in size)
Sequence of Thyrotropin receptor (Homo sapiens) (P16473 whole entry, looked up): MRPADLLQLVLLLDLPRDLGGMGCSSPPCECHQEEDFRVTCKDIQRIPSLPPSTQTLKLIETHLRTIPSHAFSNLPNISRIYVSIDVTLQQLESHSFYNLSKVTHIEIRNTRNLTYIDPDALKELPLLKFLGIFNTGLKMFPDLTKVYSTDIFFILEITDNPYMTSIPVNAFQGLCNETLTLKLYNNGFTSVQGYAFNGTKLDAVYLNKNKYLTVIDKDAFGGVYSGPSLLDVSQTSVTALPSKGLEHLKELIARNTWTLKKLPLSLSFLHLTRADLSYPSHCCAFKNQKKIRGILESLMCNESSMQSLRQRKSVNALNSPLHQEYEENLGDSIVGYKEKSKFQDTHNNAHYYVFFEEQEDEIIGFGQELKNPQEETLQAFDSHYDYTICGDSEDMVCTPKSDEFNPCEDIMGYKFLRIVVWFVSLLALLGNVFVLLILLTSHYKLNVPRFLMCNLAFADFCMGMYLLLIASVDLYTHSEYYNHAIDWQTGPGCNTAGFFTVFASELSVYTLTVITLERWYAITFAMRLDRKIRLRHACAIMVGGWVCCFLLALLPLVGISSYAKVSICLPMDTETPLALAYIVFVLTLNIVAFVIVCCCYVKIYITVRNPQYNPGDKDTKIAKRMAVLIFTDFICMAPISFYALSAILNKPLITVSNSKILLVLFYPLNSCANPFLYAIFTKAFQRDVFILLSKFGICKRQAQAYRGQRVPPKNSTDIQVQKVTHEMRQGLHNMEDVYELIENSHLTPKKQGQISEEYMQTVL
Method in brief: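 Screening of the Tox21 10K collection used HEK293 cells engineered with TSHR at 800 cells per well. After a 30-min room-temperature compound exposure, HTRF cAMP reagents were added and fluorescence recorded 1 h later.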

[10] = qHTS assay to identify small molecule antagonists of the estrogen related receptor signaling pathway with the pleiotropic PPARgamma coactivator (PGC) from Tox21 10K library (AID 1224841; call rule not given here; further: actives are mostly falling curves and most rising ones were filed inactive; nearly all actives have a fitted effect of over 50% in size)
Method in brief: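 Compound exposure ran 18 hours at 37 C in PGC/ERR cells (2,000/well) that had first rested 6 hours in a 37 C/5% CO2 incubator. Luciferase activity was then detected with One-Glo after a 30-minute room-temperature step.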
Potency means the concentration at half of the fitted maximal effect.

Compound | Potency [1] | Potency [2] | Potency [3] | Potency [4] | Potency [5] | Potency [6] | Potency [7] | Potency [8] | Potency [9] | Potency [10]
C[C@H]1C[C@H](O)c2ccsc2S1(=O)=O | inactive | inactive | inactive | inactive | inactive | inactive | inactive | inactive | inactive | –
CC1(C)[C@H](C(=O)O)N2C(=O)C[C@H]2S1(=O)=O | inactive | inactive | inactive | inactive | inactive | inactive | inactive | inactive | – | inactive
OC1(c2ccccc2)CCNCC1 | inactive | inactive | inactive | inactive | inactive | inactive | inactive | inactive | inactive | inactive
N#CCc1ccc(Cl)cc1Cl | inactive | inactive | inactive | inactive | inactive | inactive | inactive | inactive | inactive | inactive
c1ccc(C[n+]2cccc3ccccc32)cc1 | inactive | inactive | inactive | inactive | inactive | inactive | inactive | inactive | inactive | 24.3 µM (active)
C=CC(=O)[O-].C=CC(=O)[O-].[Zn+2] | inactive | 2.19 µM (active) | inactive | inactive | inactive | inactive | inactive | – | – | –
O=C1NCCN1CCO | inactive | inactive | inactive | inactive | inactive | inactive | inactive | – | – | –
CCCCCCCCC(CCCCCC)C(=O)O (centres undefined) | inactive | inactive | inactive | inactive | inactive | inactive | inactive | inactive | inactive | –
CC(C)=CC(=O)C=C(C)C | inactive | inactive | inactive | inactive | inactive | inactive | inactive | inactive | inactive | inactive
CC(C)(C)CC(=O)OCC(=O)[C@@]1(O)CC[C@H]2[C@@H]3CCC4=CC(=O)C=C[C@]4(C)[C@H]3[C@@H](O)C[C@@]21C | 26.6 µM (active) | inactive | inactive | inactive | inactive | inactive | inactive | inactive | inactive | 23.7 µM (active)
CCC(=O)C1CC(C(C)C)CC=C1C (centres undefined) | inactive | inactive | inactive | inactive | inactive | inactive | inactive | inactive | – | inactive
CC(=O)Oc1ccc([N+](=O)[O-])cc1CCl | 30.6 µM (active) | inactive | 43.3 µM (active) | 30.6 µM (active) | inactive | inactive | 30.6 µM (active) | inactive | inactive | inactive
CC(O)c1ccccc1 (centres undefined) | inactive | inactive | inactive | inactive | inactive | inactive | inactive | inactive | inactive | inactive
COc1ccc(OC(=O)N(CC(=O)O)Cc2ccc(OCCc3nc(-c4ccccc4)oc3C)cc2)cc1 | inactive | inactive | inactive | inactive | inactive | inactive | inactive | inactive | inactive | inactive
CN1CCCN=C1COC(=O)C(O)(c1ccccc1)C1CCCCC1 (centres undefined) | inactive | inactive | inactive | inactive | inactive | inactive | inactive | inactive | – | inactive
COc1ccccc1Oc1c(NS(=O)(=O)c2ccc(C(C)(C)C)cc2)nc(-c2ncccn2)nc1OCCO | inactive | inactive | inactive | inactive | inactive | inactive | inactive | inactive | inactive | inactive
CC(=O)OCC(=O)NCCCOc1cccc(CN2CCCCC2)c1 | inactive | inactive | inactive | inactive | inactive | inactive | inactive | inactive | inactive | –
Cc1cccc(N(C)C(=S)Oc2ccc3c(c2)CCC3)c1 | inactive | inactive | inactive | inactive | inactive | 23.7 µM (active) | inactive | inactive | – | –
CC(CN(C)C)C(C)(O)Cc1ccc(Cl)cc1 (centres undefined) | inactive | inactive | inactive | inactive | inactive | inactive | inactive | inactive | inactive | inactive
CC(C)=CCC/C(C)=C/CC/C(C)=C/CCC(=O)OC/C=C(\C)CCC=C(C)C | inactive | inactive | inactive | inactive | inactive | inactive | inactive | inactive | inactive | inactive
C[C@@]12CCC[C@H]1[C@@H]1CC[C@H]3C[C@@H](O)CC[C@]3(C)[C@H]1CC2 | inactive | inactive | inactive | inactive | inactive | inactive | inactive | inactive | inactive | –
C=C(C)C(=O)OCCOCCOC(=O)C(=C)C | inactive | inactive | inactive | inactive | inactive | inactive | inactive | inactive | – | –
CC(C)COCC(CN(Cc1ccccc1)c1ccccc1)N1CCCC1 (centres undefined) | 26.6 µM (active) | inactive | 29.8 µM (active) | 29.8 µM (active) | 18.8 µM (active) | inactive | 29.8 µM (active) | – | – | –
CCCCCC[C@@H](O)C/C=C\CCCCCCCC(=O)O | inactive | inactive | inactive | inactive | inactive | inactive | inactive | inactive | inactive | inactive
CC(=O)N/N=C/c1ccc([N+](=O)[O-])o1 | inactive | inactive | inactive | inactive | inactive | inactive | inactive | inactive | – | inactive

Compound | Potency [1] | Potency [2] | Potency [3] | Potency [4] | Potency [5] | Potency [6] | Potency [7] | Potency [8] | Potency [9] | Potency [10]
CC(C)(C)C(=O)C(=O)O | inactive | inactive | inactive | inactive | inactive | inactive | inactive | – | – | –
CCCCCCNC(=O)n1cc(F)c(=O)[nH]c1=O | inactive | inactive | inactive | inactive | 2.11 µM (active) | inactive | inactive | inactive | inactive | inactive
CC1(C)[C@@H](OC(=O)CCC(=O)O)CC[C@]2(C)[C@H]3C(=O)C=C4[C@@H]5C[C@@](C)(C(=O)O)CC[C@]5(C)CC[C@@]4(C)[C@]3(C)CC[C@@H]12 | inactive | inactive | inactive | inactive | inactive | inactive | inactive | inactive | inactive | –
Cc1ccc(OC(=O)c2ccccc2O)cc1 | inactive | 6.33 µM (active) | inactive | inactive | inactive | inactive | inactive | – | – | inactive
O=C1c2ccccc2C(=O)C1c1ccc(Br)cc1 | inactive | 3.47 µM (active) | inactive | inactive | inactive | 29.8 µM (active) | inactive | 13.3 µM (active) | inactive | inactive
CCCCCCCC/C=C\CCCCCCCCCCCC(=O)O | inactive | inactive | inactive | inactive | inactive | inactive | inactive | – | – | –
CC/C=C1/OC(=O)c2ccccc21 | inactive | inactive | inactive | inactive | inactive | inactive | inactive | inactive | – | inactive
C=COCC(C)C | inactive | inactive | inactive | inactive | inactive | inactive | inactive | inactive | inactive | inactive
C[C@@H]1CC(=O)NN=C1c1ccc(NN=C(C#N)C#N)cc1 | 18.8 µM (active) and 13.3 µM (active) | 5.49 µM (active) and 9.77 µM (active) | 11.9 µM (active) | 11.9 µM (active) | 21.1 µM (active) | inactive | 26.6 µM (active) and 23.7 µM (active) | inactive | 0.841 µM (active) | 4.73 µM (active)
C/C=C/C=C/C=O | inactive | inactive | inactive | inactive | inactive | inactive | inactive | inactive | – | inactive
COC(=O)c1nc(Cl)c(Cl)nc1N | 11.9 µM (active) | inactive | inactive | 29.8 µM (active) | 2.98 µM (active) | inactive | 1.68 µM (active) | inactive | – | –
FC(F)(F)c1ccccc1Cl | inactive | inactive | inactive | inactive | inactive | inactive | inactive | inactive | – | inactive
CCCCN(CCN(CCCC)C(=O)N1CCOCC1)C(=O)N1CCOCC1 | inactive | inactive | inactive | inactive | inactive | inactive | inactive | – | – | –
Cc1ccccc1N=C(N)Nc1ccccc1C | inactive | inactive | inactive | inactive | inactive | inactive | inactive | inactive | inactive | inactive
COc1ncnc(NS(=O)(=O)c2ccc(N)cc2)c1OC | inactive | inactive | inactive | inactive | inactive | inactive | inactive | inactive | – | inactive
O=C(O)c1cccc(-c2noc(-c3ccccc3F)n2)c1 | inactive | 0.0087 µM (active) | inactive | inactive | inactive | 0.0075 µM (active) | inactive | – | inactive | –
NC(=O)c1ccncc1 | inactive | inactive | inactive | inactive | inactive | inactive | inactive | inactive | inactive | –
C=C(C)C(=O)OCCCCCCCCCCCCC | inactive | inactive | inactive | inactive | inactive | inactive | inactive | – | inactive | –
CC(=O)c1cc2ccccc2s1 | inactive | inactive | inactive | inactive | inactive | inactive | inactive | – | inactive | –
CC1(C)O[C@@H]2C[C@H]3[C@@H]4C[C@H](F)C5=CC(=O)C=C[C@]5(C)[C@H]4[C@@H](O)C[C@]3(C)[C@]2(C(=O)CO)O1 | inactive | inactive | inactive | inactive | inactive | inactive | inactive | – | inactive | –
CCC(=O)OC | inactive | inactive | inactive | inactive | inactive | inactive | inactive | – | inactive | –
N#CCCN(CCO)CCO | inactive | inactive | inactive | inactive | inactive | inactive | inactive | – | inactive | –
Brc1cc(Br)c(Oc2cc(Br)c(Br)cc2Br)cc1Br | inactive | inactive | inactive | inactive | inactive | inactive | inactive | – | inactive | –
Cc1cc2c(OCC(CNC(C)(C)C)OC(=O)c3ccccc3)cccc2[nH]1 (centres undefined) | inactive | inactive | inactive | inactive | inactive | inactive | inactive | – | 26.6 µM (active) | –
